PBM binding z-score data for 16 sequences are collected here from the supplement of paper PMC6555819.

Holding throughout (assay): PBM binding z-score (relative to random genomic background probes); higher = stronger binding; sequences stand for … in GC…GCGATTGACAGCGTAGAATGAAGG
In test [1] the test system is RARb homodimer (NR concentration 270 nM). The method, boiled down:
(§1)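 Binding z-scores were set against random background probes. The data came from custom Agilent 4×180K protein-binding microarrays carrying double-stranded probes with 34-nt variable regions, incubated 1 h with ligand-free nuclear receptor dimers. Partner-specific antibodies detected binding, and scanned fluorescence was regression-normalized.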

Test [2] concerns RARg:RXRa (NR concentration 270 nM, RXRa partner concentration 90 nM). The method, boiled down: as §1
The subject of test [3] is RARg homodimer (NR concentration 270 nM). The essentials: as §1
The subject of test [4] is RXRa DBDmut IVT, anti-RXR (DBD mutation: RXRa K156A/R161A, NR concentration 90 nM). The essentials: as §1
For test [5], the system named is RXRa homodimer (NR concentration 180 nM). The method, boiled down:
as §1

In test [6] the test system is THRa:RXRa (NR concentration 90 nM, RXRa partner concentration 90 nM). The essentials:
as §1

Test [7] has as its system THRa homodimer (NR concentration 90 nM). The essentials:
as §1

For test [8], the system named is VDR:RXRa (NR concentration 270 nM, RXRa partner concentration 90 nM). The method, boiled down: as §1
Test [9] concerns VDR homodimer (NR concentration 270 nM). The essentials:
as §1

Turning to AATACCGGGTCATCGTAGGCCAGAGTACGCACAG, the PBM binding z-score in [1] was found to be 3.19; in test [2], 4.84; in test [3], 4.28; in test [4], 2.45; in test [5] it was 5.06; in test [6] it was 4.59. In addition, the PBM binding z-score in test [7] amounted to 1.69; in [8], 4.42; in [9], 3.06.

Turning to CGTCCAATGTCAAAGGTCAGTGAAGAGATGACGG, the PBM binding z-score in test [1] turned out to be 4.3; in test [2], 5.61; in [3] it was 5.43; in [4], 1.04; in [5] it was 6.57; in test [6], 2.97. The PBM binding z-score in test [7] came out at 0.388; in test [8], 3.72; in [9], 1.07.

CCTACTGGGCCAAAGGTCATTGATTCCAATGCTC: the PBM binding z-score in [1] came to 4.66; in [2], 5.94; in test [3], 4.86; in test [4], 1.43; in test [5] it was 7.21; in test [6], 3.33. Further, the PBM binding z-score in [7] worked out at 0.631; in test [8], 4.75; in test [9], 2.09.

Consider CAAACTAGGGCACAGAGGTCAAAGTCCGTGCGTA, for which the PBM binding z-score in test [1] turned out to be 4.61; in test [2], 5.79; in test [3], 5.63; in [4], 2.66; in [5], 5.91; in test [6], 3.79. The PBM binding z-score in [7] came out at 1.32; in test [8], 6.64; in test [9] it was 5.23.

Regarding TCGAGTAGGTTTGGGGCATTCAGAATGGCGTCGA, the PBM binding z-score in [1] is 0.408; in [2], -0.658; in test [3] it was -0.913; in [4] it was 0.194; in [5], -0.158; in test [6], 0.0533. Besides, the PBM binding z-score in test [7] is 0.0117; in test [8], -0.0942; in test [9], -0.0123.

CAAACTAGGTCAAAGGTGAAAGTCGAGCCAACCA: the PBM binding z-score in [1] was determined as 3.44; in [2], 6.43; in test [3], 4.84; in test [4], 2.14; in [5] it was 7.81; in test [6], 3.65. In addition, the PBM binding z-score in test [7] came out at 1.03; in test [9], 1.05.

As to AGAATGAGGTTATACGTAGATCAGCGAAGAAAGT, the PBM binding z-score came out at 0.428 in test [1]; 1.76 in [2]; 0.909 in test [3]; 1.41 in [4]; 2.13 in test [5]; 1.99 in [6]. The PBM binding z-score is 0.0645 in test [7], 0.978 in [8] and 0.803 in test [9].

For the sequence CGAACTAGGTCAAGGACAGTCAATCTCCGCACGC, the PBM binding z-score in test [1] came to 3.32; in test [2] it was 3.79; in test [3], 4.63; in [4], 1.46; in test [5], 2.57; in test [6], 3.19. Further, the PBM binding z-score stood at 1.96 in test [7], 1.61 in test [8] and 0.563 in test [9].

Turning to CCTACTGGGCCAGGGTCATTGATCAGTCAAAGCA, the PBM binding z-score in test [1] came out at 2.52; in test [2], 3.5; in test [3], 2.02; in test [4], 0.154; in [5] it was 3.7; in test [6] it was 2.7. Moreover, the PBM binding z-score in test [7] was 0.841; in test [8], 3.14; in test [9], 2.48.

Consider CAAACTAGGTCACGAAAGGTGAAAGTCGAATGAC, for which the PBM binding z-score was 4.73 in [1]; 5.68 in test [2]; 6.37 in test [3]; 1.59 in test [4]; 5.25 in test [5]; 4.82 in [6]. Also, the values for the PBM binding z-score in test [7], in [8] and in test [9] were 1.92, 4.19 and 0.591, respectively.

On to TCTTGTAGAACAAGCAGGTTAAGAAAGCCTGAGT, for which the PBM binding z-score in test [1] is 0.0404; in test [2], -0.0958; in [3], -0.255; in [4] it was 0.567; in [5] it was 0.349; in test [6] it was 0.0268. Besides, the PBM binding z-score in [7] is -0.349; in [9], -0.0601.

As to CAGCCGAGGTCAGGGCCAGTATAGGAGGAACGTT, the PBM binding z-score in test [1] was found to be 3.81; in test [2], 5.52; in test [3], 5.53; in [4], 2.15; in test [5] it was 5.24; in test [6], 3.92. Also, the PBM binding z-score in [7] is 1.97; in [8] it was 3.64; in test [9] it was 1.53.

Turning to AATACAGGGTCATCGTAGGCCAGAGTACGCACAG, the PBM binding z-score in test [1] came to 3.55; in test [2], 5.49; in test [3] it was 5.05; in test [4], 3.55; in test [5], 6.83; in [6] it was 4.6. Further, the PBM binding z-score in [7] was found to be 1.54; in [8], 5.37; in [9], 3.35.

TAGCCCAGGTCATGCGGGCCAGTATAGTGTCGGC: the PBM binding z-score in [1] was found to be 2.94; in test [2] it was 4.07; in test [3], 3.99; in test [4], 1.22; in test [5], 3.45; in test [6] it was 3.85. The PBM binding z-score in test [7] was found to be 2.4; in [8] it was 3.7; in test [9], 1.49.

TGTTAAAGTTCAAAGGTAACGTAAGTATCCACAC: the PBM binding z-score in [1] is 3.61; in test [2], 5.89; in test [3], 5.47; in test [4] it was 4.41; in [5] it was 6.91; in test [6], 3.42. Also, the PBM binding z-score in test [7] came to 0.278; in test [9], 2.82.

As to CGTCCAAGGTCAGCAGGTCAGTGGAAGCGACGTG, the PBM binding z-score in [1] stood at 5.03; in test [2], 6.2; in test [3], 6.72; in test [4], 2.48; in test [5], 4.81; in test [6], 3.96. The PBM binding z-score in test [7] was 2.37; in [9] it was 1.6.
